Data on two compounds can be found in PubChem BioAssay AID720688 (NMMLSC, 2013).

The target in the experiment is Cell division control protein 42 homolog (Homo sapiens) (UniProt P60953). Put plainly: inhibition of fluorescent GTP binding to wildtype Cdc42 – biochemical, protein source comparison, flow cytometry beads, Bodipy-FL-GTP, mechanism study for Ras-family GTPase inhibitor project, late-stage follow-up (AID 720688). Conditions: GST-Cdc42 beads; protein source 1, at 100 µM (top of the series). A general note: In flow cytometry, cells or beads pass a laser one at a time.
Chain of Cell division control protein 42 homolog (Homo sapiens) (P60953 whole entry, looked up): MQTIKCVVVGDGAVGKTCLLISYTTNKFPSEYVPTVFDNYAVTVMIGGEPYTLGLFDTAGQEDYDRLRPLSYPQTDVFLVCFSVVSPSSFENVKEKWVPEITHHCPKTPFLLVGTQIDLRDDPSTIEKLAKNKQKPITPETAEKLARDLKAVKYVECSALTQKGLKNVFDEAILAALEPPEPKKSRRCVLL

Calls of active or inactive are those of the source.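 How the source made its calls: active means half-effect concentration at most 10 µM, response change at least 30% across doses, and a curve fit passing quality checks; inactive means the rest.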

`CC1(C)Cc2c(sc(NC(=S)NC(=O)c3ccc(N=[N+]=[N-])cc3)c2C(=O)O)CO1`: the compound was classed as inactive.

On to `CC1(C)Cc2c(sc(NC(=S)NC(=O)c3cccc(N=[N+]=[N-])c3)c2C(=O)O)CO1`, for which the result was inactive.
